# Data reported in PubChem BioAssay (NCI).
# This is part of a sample that, as a whole, favours compounds with a hit. Of some 79,000 tested, about 15% had one in any assay. A number with no mark means an inactive call. Active and inactive are the calls of the source. No stated cut-off is given here; in the data, active means growth inhibition above about 70%; inactive means the rest.
# Tests used:
# [1] = NCI Yeast Anticancer Drug Screen. Data for the wt1 strain (AID 149);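 further: 0% = growth of vehicle-treated wt1 cultures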; conditions: S. cerevisiae wt1 strain (SPY 50644) growth inhibition, active compounds read high
# Summary of the method: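 The wt1 strain was treated with compounds, and growth was compared with vehicle-treated cultures to give inhibition.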
# [2] = NCI Yeast Anticancer Drug Screen. Data for the mgt1 strain (AID 153); conditions: S. cerevisiae mgt1 mutant growth inhibition, active compounds read high
# Summary of the method: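 Growth inhibition relative to vehicle controls was scored for the mgt1 yeast strain after compound exposure.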
# [3] = NCI Yeast Anticancer Drug Screen. Data for the rad50 strain (AID 155);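 further: 0% = growth of vehicle-only cultures of the same strain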; conditions: S. cerevisiae rad50 strain growth inhibition, active compounds read high
# Summary of the method: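 Cells are treated with compound, grown, and their growth is then scored against vehicle-only cultures of the same repair-deficient yeast strain.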
# [4] = NCI Yeast Anticancer Drug Screen. Data for the mec2-1 strain (AID 157); conditions: S. cerevisiae mec2-1 strain, active compounds read high
# Summary of the method: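 Growth inhibition is read against vehicle-treated controls after compound exposure of the mec2-1 yeast strain, which is defective in DNA damage repair or cell cycle control.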
# [5] = NCI Yeast Anticancer Drug Screen. Data for the rad14 strain (AID 159);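 further: 0% = growth of vehicle-treated control cultures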; conditions: S. cerevisiae rad14 strain growth inhibition, active compounds read high
# Summary of the method: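 Readout: yeast growth inhibition, referenced to vehicle-only cultures. Strain bears a defined alteration in DNA damage repair.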
# [6] = NCI Yeast Anticancer Drug Screen. Data for the sgs1 mgt1 strain (AID 161);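 further: 0% = growth of cultures given vehicle only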; conditions: S. cerevisiae sgs1 mgt1 strain, active compounds read high
# Summary of the method: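 Yeast cells carrying a defined DNA-repair defect were exposed to test compounds. Growth inhibition was measured relative to vehicle-treated controls.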
# [7] = NCI Yeast Anticancer Drug Screen. Data for the CLN2oe strain (AID 163);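 further: 0% = growth of vehicle-only control cultures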; conditions: S. cerevisiae CLN2oe strain, active compounds read high
# Summary of the method: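 Compound-treated yeast; growth vs vehicle ctrl = % inhibition. Genetically altered strain (cell-cycle control).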
# [8] = NCI Yeast Anticancer Drug Screen. Data for the cln2 rad14 strain (AID 165);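 further: 0% = growth equal to vehicle treated cultures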; conditions: S. cerevisiae cln2 rad14 strain, active compounds read high
# Summary of the method: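 Growth inhibition, relative to vehicle-treated controls, is the read-out. The test organism is a yeast strain with defined genetic alterations, cln2 rad14.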
# [9] = NCI Yeast Anticancer Drug Screen. Data for the bub3 strain (AID 167); conditions: S. cerevisiae bub3 mutant strain, active compounds read high
# Summary of the method: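 Part of a panel of yeast mutants defective in DNA damage repair or cell cycle regulation. Each strain is grown with compound, and inhibition is calculated relative to solvent-treated cultures.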
# [10] = NCI Yeast Anticancer Drug Screen. Data for the wt2 strain (AID 169);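 further: 0% = growth of vehicle-treated yeast cultures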; conditions: S. cerevisiae wt2 strain growth inhibition, active compounds read high
# Summary of the method: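 Compound exposure of yeast; growth compared with vehicle controls; inhibition reported.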
# [11] = NCI Yeast Anticancer Drug Screen. Data for the mlh1 strain (AID 171);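 further: 0% = growth of vehicle-treated control cultures of the same strain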; conditions: S. cerevisiae mlh1 strain growth inhibition, active compounds read high
# Summary of the method: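 Compounds are applied to a genetically altered yeast strain, and its growth is compared with that of vehicle-treated cultures to give percent inhibition.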
# [12] = NCI Yeast Anticancer Drug Screen. Data for the sgs1 strain (AID 173);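 further: 0% = growth of vehicle-only control cultures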; conditions: S. cerevisiae sgs1 mutant, active compounds read high
# Summary of the method: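 Compounds applied to genetically altered yeast; growth compared with vehicle-treated cultures to give % inhibition.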
# [13] = NCI Yeast Anticancer Drug Screen. Data for the mlh1 rad18 strain (AID 175); conditions: S. cerevisiae mlh1 rad18 strain growth inhibition, active compounds read high
# Summary of the method: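 Cells of a genetically altered yeast strain, deficient in DNA damage repair, were treated with compound. Their growth was then compared with that of vehicle-treated cultures to give inhibition.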
# [14] = NCI Yeast Anticancer Drug Screen. Data for the rad18 strain (AID 177); conditions: S. cerevisiae rad18 mutant growth inhibition, active compounds read high
# Summary of the method: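 Compounds are applied to a repair-deficient yeast strain, and growth is compared with that of vehicle-treated cultures to give percent inhibition.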
# [15] = NCI Yeast Anticancer Drug Screen. Data for the rad50EPP+ strain (AID 151);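 further: 0% = growth of vehicle-treated control cultures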; conditions: S. cerevisiae rad50 mutant strain, active compounds read high
# Summary of the method: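 rad50EPP+ yeast treated with test compounds. Readout: growth vs vehicle control.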
# [16] = at 5.0 µM (retest, dose inferred, filed as 0.5)
# [17] = at 50.0 µM (retest, dose inferred, filed as 5.0)
smiles,measurement,setting,value
O=C(c1c(F)c(F)c(F)c(F)c1F)c1c(F)c(F)c(F)c(F)c1F,growth inhibition,[1]; at 1.2 µM,3%
same,growth inhibition,[1]; at 3.7 µM,49%
same,growth inhibition,[1]; at 11.0 µM,95% (active)
same,growth inhibition,[1]; at 33.0 µM,99% (active)
same,growth inhibition,[1]; at 100.0 µM,99% (active)
same,growth inhibition,[2]; at 1.2 µM,24%
same,growth inhibition,[2]; at 3.7 µM,59%
same,growth inhibition,[2]; at 11.0 µM,98% (active)
same,growth inhibition,[2]; at 33.0 µM,99% (active)
same,growth inhibition,[2]; at 100.0 µM,99% (active)
same,growth inhibition,[3]; at 1.2 µM,27%
same,growth inhibition,[3]; at 3.7 µM,59%
same,growth inhibition,[3]; [16],79% (active)
same,growth inhibition,[3]; at 11.0 µM,95% (active)
same,growth inhibition,[3]; at 33.0 µM,96% (active)
same,growth inhibition,[3]; [17],97% (active)
same,growth inhibition,[3]; at 50.0 µM,84.6% (active)
same,growth inhibition,[3]; at 100.0 µM,95% (active)
same,growth inhibition,[4]; at 1.2 µM,36%
same,growth inhibition,[4]; at 3.7 µM,77% (active)
same,growth inhibition,[4]; [16],61%
same,growth inhibition,[4]; at 11.0 µM,99% (active)
same,growth inhibition,[4]; at 33.0 µM,100% (active)
same,growth inhibition,[4]; [17],99% (active)
same,growth inhibition,[4]; at 50.0 µM,87.5% (active)
same,growth inhibition,[4]; at 100.0 µM,99% (active)
same,growth inhibition,[5]; at 1.2 µM,10%
same,growth inhibition,[5]; at 3.7 µM,55%
same,growth inhibition,[5]; at 11.0 µM,98% (active)
same,growth inhibition,[5]; at 33.0 µM,99% (active)
same,growth inhibition,[5]; at 100.0 µM,99% (active)
same,growth inhibition,[6]; [16],15%
same,growth inhibition,[6]; [17],74% (active)
same,growth inhibition,[6]; at 50.0 µM,76.7% (active)
same,growth inhibition,[7]; at 1.2 µM,4%
same,growth inhibition,[7]; at 3.7 µM,72% (active)
same,growth inhibition,[7]; at 11.0 µM,98% (active)
same,growth inhibition,[7]; at 33.0 µM,99% (active)
same,growth inhibition,[7]; at 100.0 µM,97% (active)
same,growth inhibition,[8]; [16],38%
same,growth inhibition,[8]; [17],70% (active)
same,growth inhibition,[8]; at 50.0 µM,85.7% (active)
same,growth inhibition,[9]; at 1.2 µM,54%
same,growth inhibition,[9]; at 3.7 µM,80% (active)
same,growth inhibition,[9]; [16],3%
same,growth inhibition,[9]; at 11.0 µM,96% (active)
same,growth inhibition,[9]; at 33.0 µM,99% (active)
same,growth inhibition,[9]; [17],80% (active)
same,growth inhibition,[9]; at 50.0 µM,88.7% (active)
same,growth inhibition,[9]; at 100.0 µM,97% (active)
same,growth inhibition,[10]; at 1.2 µM,16%
same,growth inhibition,[10]; at 3.7 µM,52%
same,growth inhibition,[10]; at 11.0 µM,98% (active)
same,growth inhibition,[10]; at 33.0 µM,99% (active)
same,growth inhibition,[10]; at 100.0 µM,98% (active)
same,growth inhibition,[11]; at 1.2 µM,16%
same,growth inhibition,[11]; at 3.7 µM,56%
same,growth inhibition,[11]; at 11.0 µM,97% (active)
same,growth inhibition,[11]; at 33.0 µM,98% (active)
same,growth inhibition,[11]; at 100.0 µM,97% (active)
same,growth inhibition,[12]; at 1.2 µM,39%
same,growth inhibition,[12]; at 3.7 µM,72% (active)
same,growth inhibition,[12]; at 11.0 µM,96% (active)
same,growth inhibition,[12]; at 33.0 µM,97% (active)
same,growth inhibition,[12]; at 100.0 µM,95% (active)
same,growth inhibition,[13]; [16],45%
same,growth inhibition,[13]; [17],88% (active)
same,growth inhibition,[13]; at 50.0 µM,67.3%
same,growth inhibition,[14]; at 1.2 µM,28%
same,growth inhibition,[14]; at 3.7 µM,56%
same,growth inhibition,[14]; at 11.0 µM,92% (active)
same,growth inhibition,[14]; at 33.0 µM,96% (active)
same,growth inhibition,[14]; at 100.0 µM,93% (active)
CC(C)(C(=O)NN)c1ccccc1,growth inhibition,[15]; at 1.2 µM,4%
same,growth inhibition,[15]; at 3.7 µM,25%
same,growth inhibition,[15]; at 11.0 µM,52%
same,growth inhibition,[15]; at 33.0 µM,68%
same,growth inhibition,[15]; at 100.0 µM,85% (active)
same,growth inhibition,[3]; at 1.2 µM,3%
same,growth inhibition,[3]; at 3.7 µM,5%
same,growth inhibition,[3]; [16],14%
same,growth inhibition,[3]; at 11.0 µM,22%
same,growth inhibition,[3]; at 33.0 µM,40%
same,growth inhibition,[3]; [17],99% (active)
same,growth inhibition,[3]; at 50.0 µM,52.9%
same,growth inhibition,[3]; at 100.0 µM,82% (active)
same,growth inhibition,[4]; at 1.2 µM,0%
same,growth inhibition,[4]; at 3.7 µM,1%
same,growth inhibition,[4]; [16],11%
same,growth inhibition,[4]; at 11.0 µM,24%
same,growth inhibition,[4]; at 33.0 µM,53%
same,growth inhibition,[4]; [17],95% (active)
same,growth inhibition,[4]; at 50.0 µM,9.5%
same,growth inhibition,[4]; at 100.0 µM,83% (active)
same,growth inhibition,[6]; [16],14%
same,growth inhibition,[6]; [17],98% (active)
same,growth inhibition,[6]; at 50.0 µM,14.9%
same,growth inhibition,[7]; at 1.2 µM,-7%
same,growth inhibition,[7]; at 3.7 µM,-1%
same,growth inhibition,[7]; at 11.0 µM,27%
same,growth inhibition,[7]; at 33.0 µM,51%
same,growth inhibition,[7]; at 100.0 µM,81% (active)
same,growth inhibition,[9]; at 1.2 µM,-3%
same,growth inhibition,[9]; at 3.7 µM,0%
same,growth inhibition,[9]; [16],-14%
same,growth inhibition,[9]; at 11.0 µM,34%
same,growth inhibition,[9]; at 33.0 µM,70% (active)
same,growth inhibition,[9]; [17],97% (active)
same,growth inhibition,[9]; at 50.0 µM,52%
same,growth inhibition,[9]; at 100.0 µM,94% (active)
same,growth inhibition,[10]; at 1.2 µM,1%
same,growth inhibition,[10]; at 3.7 µM,10%
same,growth inhibition,[10]; at 11.0 µM,28%
same,growth inhibition,[10]; at 33.0 µM,42%
same,growth inhibition,[10]; at 100.0 µM,83% (active)
same,growth inhibition,[11]; at 1.2 µM,3%
same,growth inhibition,[11]; at 3.7 µM,5%
same,growth inhibition,[11]; at 11.0 µM,21%
same,growth inhibition,[11]; at 33.0 µM,46%
same,growth inhibition,[11]; at 100.0 µM,91% (active)
same,growth inhibition,[12]; at 1.2 µM,0%
same,growth inhibition,[12]; at 3.7 µM,13%
same,growth inhibition,[12]; at 11.0 µM,41%
same,growth inhibition,[12]; at 33.0 µM,71% (active)
same,growth inhibition,[12]; at 100.0 µM,94% (active)
same,growth inhibition,[13]; [16],63%
same,growth inhibition,[13]; [17],99% (active)
same,growth inhibition,[13]; at 50.0 µM,62.9%
same,growth inhibition,[14]; at 1.2 µM,2%
same,growth inhibition,[14]; at 3.7 µM,8%
same,growth inhibition,[14]; at 11.0 µM,46%
same,growth inhibition,[14]; at 33.0 µM,70% (active)
same,growth inhibition,[14]; at 100.0 µM,92% (active)
